Source: PubChem
S16 F2sN tox: Cell viability qHTS assay in S16 Pmp22-F2sN cells | AID 1508642, 2021 | 43,000 tested, 0.48% active | S16 Pmp22-F2sN Schwann cells viability, CellTiter-Glo, 24 h | Potency, µM (top dose mostly 57.5 µM), most hits filed as cytotoxic; note: nearly all actives have a fitted effect of over 65% in size
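CellTiter-Glo counter-screen, qHTS, 1536-well. Cells: S16(c9) Pmp22-F2sN, 500-1,000/well in DMEM + 10% FBS. Cpd 23 nL pin transfer, 24 h, 37C/5% CO2. Read: luminescence, CCD imager.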
PMP22 txn prim: Cell-based coincidence reporter assay to measure PMP22 gene transcription in S16 Pmp22-F2sN cells - Primary screen | S16 Pmp22-F2sN Schwann cells (luciferase reporters placed in the Pmp22 gene), FLuc/NLuc coincidence luminescence, 24 h | Potency, µM (top dose mostly 57.5 µM), hits mostly inhibitors | 43,000 tested, 2% active; active = clear falling dose curves in both reporters; inconclusive = both reporters move, but less clearly or upward; inactive = either reporter flat; the % is the NLuc reporter signal
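Transcriptional readout in edited S16(c9) cells: two luciferases reported from the Pmp22 locus, measured in turn after 24 h compound incubation.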
pS6 MEF inh: Acumen qHTS Assay for Inhibitors of the mTORC1 Signaling Pathway in MEF (Tsc2-/-, p53-/-) Cells: Sytravon; 44,000 tested, 0.78% active; Potency, µM (titrated, usually from 38.3 µM), usual class: inhibitors; Tsc2-/- p53-/- MEF, phospho-rpS6 immunofluorescence/PI, 24 h; AID 493208, 2011; note: nearly all actives have a fitted effect of over 50% in size
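Tsc2-/-, p53-/- MEFs (empty-vector stable line) in DMEM + 10% FBS were treated with compounds 24 h at 37 degree Celsius, fixed, and immunostained for phospho-rpS6 (Alexa-488) with propidium iodide counterstain. Laser-scanning cytometry gave % positive cells, normalized against 7.5 nM rapamycin and DMSO.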
p53null 39C kill: qHTS Screen for Compounds that Selectively Target Cancer Cells with p53 Mutations: Cytotoxicity of p53 Null Cells at the Nonpermissive Temperature | 55,000 tested, 0.97% active | H1299 p53-null (neo) cells, 39C, ATPlite viability, 24 h | AID 904, 2007 | Potency, µM (highest dose often 46.1 µM), usual class: cytotoxic; note: nearly all actives have a fitted effect of over 50% in size
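Luminescent ATP signal reported cell survival after H1299 lines (neo, p53 null; or p53 A138V) received up to 46 uM compound and 24 hr incubation at 39C.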
p53null 32C kill: qHTS Screen for Compounds that Selectively Target Cancer Cells with p53 Mutations: Cytotoxicity of p53 Null Cells at the Permissive Temperature; H1299-neo p53 null cells, ATP luminescence, 24 h, 32C; Potency, µM (highest dose often 46.1 µM), usual class: cytotoxic; 55,000 tested, 0.62% active; AID 903, 2007; note: nearly all actives have a fitted effect of over 55% in size
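We seeded p53-null H1299-neo cells, incubated them overnight at 37C, and added compounds across a range up to 46 uM. After 24 hours at 32C, ATP reagent was applied for 20 min at room temperature and luminescence recorded.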
OvCa metastasis: Primary qHTS assay for Inhibitors of ovarian cancer metastasis using an organotypic tumor microenvironment (TME) model; 46,000 tested, 0.1% active; Potency, µM (top dose mostly 45.8 µM), usual class: inhibitors; AID 1963576, 2024; SKOV3ip1-GFP adhesion/invasion on 3D omental model, fluorescence; note: nearly all actives have a fitted effect of over 65% in size
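A 3D layer of primary human omental fibroblasts, mesothelial cells, fibronectin and collagen I, grown 48 hr, received SKOV3ip1-GFP cells in serum-free medium plus compounds at 0.36-46 umol/L. After 2 hr RT and 16 hr 37 C, fixed adherent GFP cells were counted; normalized to DMSO and tomatine.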
A number is an active result; – = inactive; ? = inconclusive; · = not tested or not shown. Rows were chosen to be rich in hits. Some 3% of all compounds tested hit in one or more screens of this group. Unless noted, calls come from the whole dose curve; as a rule, active = well fitted curve in the direction sought with a large enough effect; inconclusive = small, poorly fitted or top-dose-only effect, or another doubt; inactive = no such curve, though single readings can be large; an effect the other way counts as inactive or inconclusive.

SMILES	S16 F2sN tox	PMP22 txn prim	pS6 MEF inh	p53null 39C kill	p53null 32C kill	OvCa metastasis
CCOc1ccc(Cc2cc([C@@H]3O[C@H](CO)[C@@H](O)[C@H](O)[C@@H]3O)ccc2Cl)cc1	·	·	·	·	·	–
CCOC(=O)c1cc2c(=O)n3ccccc3nc2n(Cc2ccco2)c1=NC(=O)c1cccc(C)c1	?	?	–	–	–	–
CCOc1ccc(CNC(=O)CSc2nnc(C)c3c(C)n(-c4ccccc4)nc23)cc1	–	–	–	25.1µM	–	–
CCN1CCOC(=O)C1CC(=O)Nc1cc(C)cc(C)c1 (configuration not stated)	?	?	10µM	·	·	–
COc1ccc(S(=O)(=O)N(C(=O)c2ccncc2)c2ccc3oc(C)c(C(C)=O)c3c2)cc1	?	13µM	18µM	?	–	?
COc1ccc(/C=C\c2onc(C)c2S(=O)(=O)N2CCC(C(=O)Nc3ccc(C)c(F)c3)CC2)cc1	–	?	–	–	–	–
Cc1cc(OCCCS(C)(=O)=O)cc(C)c1-c1cccc(COc2ccc3c(c2)OC[C@H]3CC(=O)O)c1	·	·	·	·	·	–
Clc1cccc(-n2ncc3c(N4CCCCC4)ncnc32)c1	–	–	–	13µM	3.2µM	–
CCCN1C(=O)C(O)(CC(=O)c2ccc(C(C)C)cc2)c2ccccc21 (configuration not stated)	?	–	13.1µM	–	–	–
CCOc1ccc(S(=O)(=O)N(C(=O)c2ccncc2)c2ccc3oc(C)c(C(=O)OC)c3c2)cc1	?	?	5.2µM	?	–	–
CCc1ccc(NC(=O)N2CCN(c3nnc(C)c4c(C)n(-c5ccc(Cl)cc5)nc34)CC2)cc1	–	?	–	20µM	?	–
C#CCN1C(=O)C(O)(CC(=O)c2ccc(OC)c(OC)c2)c2cc(Br)ccc21 (configuration not stated)	?	?	5.21µM	?	–	?
CCc1c(C)sc2c1CCN(Cc1cccc(OC)c1)C2c1ccccc1 (configuration not stated)	?	9.46µM	–	?	–	–
CCS(=O)(=O)c1oc(-c2ccc(F)cc2)nc1S(=O)(=O)c1ccc(Br)cc1	2.8µM	3µM	2.6µM	?	–	?
Cc1ccc(-n2nc3c(N4CCC(C(=O)NCCc5ccccc5)CC4)nnc(C)c3c2C)cc1	28µM	?	–	–	–	–
O=C1NC(O)CCN1[C@@H]1O[C@H](CO)[C@H](O)[C@H]1O (some centres not stated)	·	·	·	·	·	–
COc1ccc(C2CC(=O)c3cc(-c4nc(-c5ccc(Cl)cc5)cs4)c(=O)[nH]c3C2)cc1 (configuration not stated)	–	?	–	–	–	–
CCn1cc(C(=O)NC(C)c2ccccc2)c(=O)c2cc(S(=O)(=O)N3CCc4ccccc4C3)ccc21 (configuration not stated)	–	?	–	–	–	–
COc1ccc(CSc2nc3ccncc3n2Cc2nc(-c3ccc(OC)c(OC)c3)oc2C)cc1	–	–	–	?	13µM	–
O=C(CN1C(=O)C2(OCCO2)c2ccccc21)c1ccc(Cl)cc1	·	·	·	–	–	·
COc1ccc(Nc2c3c(nc4ccc(NC(=O)/C=C/c5cc(OC)c(OC)c(OC)c5)cc24)CCCC3)cc1OC	11.2µM	?	2.07µM	7.08µM	12.6µM	–
CCOc1ccccc1NS(=O)(=O)c1ccc2oc(=O)c3ncn(C)c3c2c1	·	·	–	20µM	–	?
CC(C)(C)n1ncc2c(=O)n(CC(=O)c3ccccc3)cnc21	·	·	·	13µM	–	·
COc1ccccc1C(=O)CC1(O)C(=O)N(CC(N)=O)c2ccccc21 (configuration not stated)	–	–	–	?	–	–
O=C(NCc1ccco1)c1ccc(Cn2c(SCc3ccc(F)cc3)nc3cccnc32)cc1	–	–	–	12.6µM	?	–
SMILES	S16 F2sN tox	PMP22 txn prim	pS6 MEF inh	p53null 39C kill	p53null 32C kill	OvCa metastasis
CN(C)c1ccc(CNC(=O)CCCn2ccc3cc(S(=O)(=O)N4CCCC4)ccc32)cc1	?	?	–	–	–	–
CSc1ccc(/C=C/c2nc3ccccc3n2S(=O)(=O)c2ccc(Br)cc2)cc1	?	?	–	2.51µM	3.16µM	–
COc1cccc(-c2nnc(Nc3nc4c(F)cccc4s3)o2)c1	·	·	·	2.5µM	?	·
CCn1c(=N)n(CC(O)COc2ccccc2)c2ccccc21 (configuration not stated)	–	?	–	–	–	–
Cc1ccccc1N1CC(c2nc3ccccc3n2CCC2CCCCC2)CC1=O (configuration not stated)	–	?	–	–	–	?
C[C@H](NC(=O)[C@@H](O)c1cc(F)cc(F)c1)C(=O)N[C@@H]1C(=O)N(C)c2ccccc2-c2ccccc21	·	·	·	·	·	–
CCc1ccccc1NS(=O)(=O)c1ccc2oc(=O)c3ncn(C)c3c2c1	·	·	–	–	–	–
Fc1ccc(-n2ncc3c(N4CCCCCC4)ncnc32)cc1	–	–	–	14µM	?	–
Cc1ccc(CNC(=O)CN2C(=O)CSc3ccc(S(=O)(=O)N4CCCC4)cc32)cc1	–	–	–	13µM	–	–
CC(C)c1ccc(N2C(=O)CSC23C(=O)N(Cc2ccccc2)c2ccccc23)cc1 (configuration not stated)	–	?	–	–	–	–
CC(C)(C)[N+]([O-])=Cc1ccc(S(=O)(=O)O)cc1S(=O)(=O)O	·	·	·	·	·	–
Cc1ccccc1CNC(=O)CCCn1c(=O)c2cccn2c2ccccc21	–	16µM	–	–	–	–
C=C1C(=O)[C@@]23C(CC[C@@H]1[C@H]2O)[C@@]12CO[C@]3(O)[C@@H](O)[C@@H]1C(C)(C)CC[C@@H]2O (some centres not stated)	·	·	·	·	·	19µM
CCNc1cc(NC2CCC(O)CC2)nc(Nc2ccc3c(ccn3Cc3ccccc3)c2)n1 (configuration not stated)	·	·	·	·	·	–
COCCCn1c(=N)c(C(=O)NCC2CCCO2)cc2c(=O)n3cccc(C)c3nc21 (configuration not stated)	·	·	·	·	–	·
O=C(O)[C@H]1O[C@H](Oc2cc3oc(-c4ccccc4)cc(=O)c3c(O)c2O)[C@H](O)[C@@H](O)[C@H]1O	·	·	·	·	·	–
COc1cc2c(cc1OC)CN(CCc1ccc(NC(=O)c3cccc4c(=O)c5cccc(OC)c5[nH]c34)cc1)CC2	·	·	·	·	·	–
CCn1c(=O)c(C(=O)Nc2ccc(C(C)=O)cc2)nc2ccccc21	–	–	–	10µM	10µM	–
